# Results: ChEMBL document CHEMBL1961873, “Compounds: GSK PKIS; Assays: Nanosyn kinase panel” (2012)
# What was measured:
# [1] = system: Epidermal growth factor receptor (Homo sapiens), P00533 [T790M]; details: at 1 µM
# [2] = system: Epidermal growth factor receptor (Homo sapiens), P00533 [L858R,T790M]; details: at 0.1 µM
# [3] = system: Epidermal growth factor receptor (Homo sapiens), P00533 [L858R,T790M]; details: at 1 µM
# [4] = target: Ephrin type-A receptor 2 (Homo sapiens) (UniProt P29317); details: at 0.1 µM
# [5] = target: Ephrin type-A receptor 2 (Homo sapiens) (UniProt P29317); details: at 1 µM
# [6] = target: T1, Ephrin type-A receptor 3 (Homo sapiens) (UniProt P29320); details: at 0.1 µM
# T1 sequence (whole entry): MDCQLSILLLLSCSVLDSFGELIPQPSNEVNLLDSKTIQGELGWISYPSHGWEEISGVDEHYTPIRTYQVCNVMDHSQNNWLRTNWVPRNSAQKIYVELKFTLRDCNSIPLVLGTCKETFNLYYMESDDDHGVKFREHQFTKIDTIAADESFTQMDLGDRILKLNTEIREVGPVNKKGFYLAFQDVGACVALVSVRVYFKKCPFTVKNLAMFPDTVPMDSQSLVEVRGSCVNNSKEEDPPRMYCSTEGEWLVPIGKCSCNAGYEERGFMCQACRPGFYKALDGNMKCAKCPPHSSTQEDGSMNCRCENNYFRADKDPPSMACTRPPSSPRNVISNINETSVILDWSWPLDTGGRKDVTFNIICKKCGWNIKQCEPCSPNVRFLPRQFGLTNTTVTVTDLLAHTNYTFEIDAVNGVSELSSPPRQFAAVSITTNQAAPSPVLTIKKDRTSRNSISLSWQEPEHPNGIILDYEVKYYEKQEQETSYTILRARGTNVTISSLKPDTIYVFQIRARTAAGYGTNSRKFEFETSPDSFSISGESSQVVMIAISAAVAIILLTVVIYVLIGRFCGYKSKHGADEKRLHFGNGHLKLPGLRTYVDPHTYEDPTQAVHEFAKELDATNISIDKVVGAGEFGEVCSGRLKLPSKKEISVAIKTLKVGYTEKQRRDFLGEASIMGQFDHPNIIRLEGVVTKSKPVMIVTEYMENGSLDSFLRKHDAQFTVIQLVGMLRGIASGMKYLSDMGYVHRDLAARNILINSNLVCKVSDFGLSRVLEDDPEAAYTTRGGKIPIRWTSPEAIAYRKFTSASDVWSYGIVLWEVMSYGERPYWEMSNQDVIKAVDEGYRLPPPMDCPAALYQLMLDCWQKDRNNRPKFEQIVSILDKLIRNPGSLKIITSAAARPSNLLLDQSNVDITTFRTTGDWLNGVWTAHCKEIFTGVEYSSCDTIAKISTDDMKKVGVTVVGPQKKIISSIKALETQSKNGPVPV
# [7] = target: T1, Ephrin type-A receptor 3 (Homo sapiens); details: at 1 µM
# [8] = target: Ephrin type-A receptor 4 (Homo sapiens) (UniProt P54764); details: at 0.1 µM
# [9] = target: Ephrin type-A receptor 4 (Homo sapiens) (UniProt P54764); details: at 1 µM
# [10] = target: T2, Ephrin type-B receptor 2 (Homo sapiens) (UniProt P29323); details: at 0.1 µM
# T2 sequence (whole entry): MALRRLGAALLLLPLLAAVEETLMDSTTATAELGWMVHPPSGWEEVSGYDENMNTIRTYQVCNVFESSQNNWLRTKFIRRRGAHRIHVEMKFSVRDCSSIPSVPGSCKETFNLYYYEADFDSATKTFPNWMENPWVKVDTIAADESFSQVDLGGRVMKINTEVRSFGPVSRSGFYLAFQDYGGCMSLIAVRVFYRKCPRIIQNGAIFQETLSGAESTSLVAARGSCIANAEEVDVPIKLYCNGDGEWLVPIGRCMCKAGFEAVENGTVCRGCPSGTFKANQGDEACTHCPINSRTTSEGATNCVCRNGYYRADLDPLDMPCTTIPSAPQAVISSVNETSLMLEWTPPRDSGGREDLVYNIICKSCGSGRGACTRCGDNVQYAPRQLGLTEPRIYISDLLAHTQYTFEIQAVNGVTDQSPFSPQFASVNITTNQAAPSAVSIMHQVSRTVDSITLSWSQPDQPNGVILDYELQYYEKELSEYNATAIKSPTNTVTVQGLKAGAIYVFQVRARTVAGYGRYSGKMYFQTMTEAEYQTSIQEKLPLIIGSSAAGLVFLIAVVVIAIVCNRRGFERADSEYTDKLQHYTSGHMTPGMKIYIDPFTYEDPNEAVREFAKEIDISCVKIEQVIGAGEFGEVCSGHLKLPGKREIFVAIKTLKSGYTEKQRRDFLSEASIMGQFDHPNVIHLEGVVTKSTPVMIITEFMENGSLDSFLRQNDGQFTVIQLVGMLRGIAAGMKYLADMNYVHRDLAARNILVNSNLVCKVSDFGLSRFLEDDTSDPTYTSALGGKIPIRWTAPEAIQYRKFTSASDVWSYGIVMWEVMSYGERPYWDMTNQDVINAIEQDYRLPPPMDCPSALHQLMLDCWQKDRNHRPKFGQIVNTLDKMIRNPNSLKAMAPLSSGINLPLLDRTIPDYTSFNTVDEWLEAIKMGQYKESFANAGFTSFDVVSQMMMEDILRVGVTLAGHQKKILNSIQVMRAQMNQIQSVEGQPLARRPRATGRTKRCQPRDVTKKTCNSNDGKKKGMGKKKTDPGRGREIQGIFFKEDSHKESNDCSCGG
# [11] = target: T2, Ephrin type-B receptor 2 (Homo sapiens); details: at 1 µM
# [12] = target: T3, Ephrin type-B receptor 3 (Homo sapiens) (UniProt P54753); details: at 0.1 µM
# T3 sequence (whole entry): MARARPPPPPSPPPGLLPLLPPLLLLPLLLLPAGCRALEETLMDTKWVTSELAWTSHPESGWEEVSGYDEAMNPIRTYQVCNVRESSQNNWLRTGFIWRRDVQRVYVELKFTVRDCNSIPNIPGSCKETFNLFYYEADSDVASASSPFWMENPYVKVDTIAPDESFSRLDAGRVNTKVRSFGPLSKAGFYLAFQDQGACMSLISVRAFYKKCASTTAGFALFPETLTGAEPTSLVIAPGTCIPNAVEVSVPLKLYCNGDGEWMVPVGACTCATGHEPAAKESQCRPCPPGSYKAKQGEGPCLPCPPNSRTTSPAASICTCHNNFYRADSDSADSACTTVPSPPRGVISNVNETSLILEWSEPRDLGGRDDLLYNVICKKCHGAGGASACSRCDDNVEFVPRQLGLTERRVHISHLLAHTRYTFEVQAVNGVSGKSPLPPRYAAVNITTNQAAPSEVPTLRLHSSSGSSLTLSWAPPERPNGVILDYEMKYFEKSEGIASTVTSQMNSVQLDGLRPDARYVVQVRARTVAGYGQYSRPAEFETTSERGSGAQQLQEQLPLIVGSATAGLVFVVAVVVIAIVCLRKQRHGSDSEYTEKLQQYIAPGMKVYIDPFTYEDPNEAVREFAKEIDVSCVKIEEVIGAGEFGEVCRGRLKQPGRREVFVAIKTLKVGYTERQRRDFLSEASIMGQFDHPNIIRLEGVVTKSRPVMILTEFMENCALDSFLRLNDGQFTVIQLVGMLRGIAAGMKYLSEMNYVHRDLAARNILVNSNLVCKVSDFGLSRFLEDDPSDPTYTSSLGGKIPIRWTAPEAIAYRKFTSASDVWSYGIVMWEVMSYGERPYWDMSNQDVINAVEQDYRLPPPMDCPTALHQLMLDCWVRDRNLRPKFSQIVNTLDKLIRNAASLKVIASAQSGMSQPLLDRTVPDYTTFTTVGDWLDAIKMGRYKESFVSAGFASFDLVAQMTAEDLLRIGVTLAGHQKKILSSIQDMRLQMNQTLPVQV
# [13] = target: T3, Ephrin type-B receptor 3 (Homo sapiens); details: at 1 µM
# [14] = target: T4, Ephrin type-B receptor 4 (Homo sapiens) (UniProt P54760); details: at 0.1 µM
# T4 sequence (whole entry): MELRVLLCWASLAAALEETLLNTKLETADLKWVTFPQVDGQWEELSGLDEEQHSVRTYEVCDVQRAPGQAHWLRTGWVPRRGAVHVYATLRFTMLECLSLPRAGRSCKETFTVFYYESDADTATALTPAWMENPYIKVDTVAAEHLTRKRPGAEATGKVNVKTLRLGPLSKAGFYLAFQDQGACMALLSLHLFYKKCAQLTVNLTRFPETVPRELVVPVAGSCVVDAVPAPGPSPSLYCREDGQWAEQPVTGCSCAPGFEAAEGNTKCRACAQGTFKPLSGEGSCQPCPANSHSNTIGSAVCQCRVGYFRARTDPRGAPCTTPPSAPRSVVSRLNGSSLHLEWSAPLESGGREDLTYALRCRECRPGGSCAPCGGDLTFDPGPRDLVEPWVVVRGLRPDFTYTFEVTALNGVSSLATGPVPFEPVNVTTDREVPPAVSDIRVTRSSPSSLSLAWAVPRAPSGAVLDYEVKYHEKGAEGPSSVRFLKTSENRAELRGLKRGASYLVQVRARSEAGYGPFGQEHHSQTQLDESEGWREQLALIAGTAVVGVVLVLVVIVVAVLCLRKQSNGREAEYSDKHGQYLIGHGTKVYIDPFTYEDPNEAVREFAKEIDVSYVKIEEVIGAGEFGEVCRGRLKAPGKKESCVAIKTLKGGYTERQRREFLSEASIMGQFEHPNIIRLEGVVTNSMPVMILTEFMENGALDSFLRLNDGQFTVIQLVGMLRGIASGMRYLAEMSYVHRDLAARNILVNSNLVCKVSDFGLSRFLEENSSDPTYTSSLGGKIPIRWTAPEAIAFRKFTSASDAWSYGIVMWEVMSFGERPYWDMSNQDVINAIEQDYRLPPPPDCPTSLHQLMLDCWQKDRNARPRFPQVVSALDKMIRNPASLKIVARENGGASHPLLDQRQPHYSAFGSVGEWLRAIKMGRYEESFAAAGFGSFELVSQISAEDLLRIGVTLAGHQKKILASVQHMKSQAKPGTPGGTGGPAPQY
# [15] = target: T4, Ephrin type-B receptor 4 (Homo sapiens); details: at 1 µM
# [16] = target: Receptor tyrosine-protein kinase erbB-2 (Homo sapiens) (UniProt P04626); details: at 0.1 µM
# [17] = target: Receptor tyrosine-protein kinase erbB-2 (Homo sapiens) (UniProt P04626); details: at 1 µM
# [18] = target: Receptor tyrosine-protein kinase erbB-4 (Homo sapiens) (UniProt Q15303); details: at 0.1 µM
# [19] = target: Receptor tyrosine-protein kinase erbB-4 (Homo sapiens) (UniProt Q15303); details: at 1 µM
# [20] = target: Tyrosine-protein kinase Fer (Homo sapiens) (UniProt P16591); details: at 0.1 µM;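 note: reported figures are averaged percent inhibition of FER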
# Chain of Tyrosine-protein kinase Fer (Homo sapiens) (P16591 whole entry, looked up): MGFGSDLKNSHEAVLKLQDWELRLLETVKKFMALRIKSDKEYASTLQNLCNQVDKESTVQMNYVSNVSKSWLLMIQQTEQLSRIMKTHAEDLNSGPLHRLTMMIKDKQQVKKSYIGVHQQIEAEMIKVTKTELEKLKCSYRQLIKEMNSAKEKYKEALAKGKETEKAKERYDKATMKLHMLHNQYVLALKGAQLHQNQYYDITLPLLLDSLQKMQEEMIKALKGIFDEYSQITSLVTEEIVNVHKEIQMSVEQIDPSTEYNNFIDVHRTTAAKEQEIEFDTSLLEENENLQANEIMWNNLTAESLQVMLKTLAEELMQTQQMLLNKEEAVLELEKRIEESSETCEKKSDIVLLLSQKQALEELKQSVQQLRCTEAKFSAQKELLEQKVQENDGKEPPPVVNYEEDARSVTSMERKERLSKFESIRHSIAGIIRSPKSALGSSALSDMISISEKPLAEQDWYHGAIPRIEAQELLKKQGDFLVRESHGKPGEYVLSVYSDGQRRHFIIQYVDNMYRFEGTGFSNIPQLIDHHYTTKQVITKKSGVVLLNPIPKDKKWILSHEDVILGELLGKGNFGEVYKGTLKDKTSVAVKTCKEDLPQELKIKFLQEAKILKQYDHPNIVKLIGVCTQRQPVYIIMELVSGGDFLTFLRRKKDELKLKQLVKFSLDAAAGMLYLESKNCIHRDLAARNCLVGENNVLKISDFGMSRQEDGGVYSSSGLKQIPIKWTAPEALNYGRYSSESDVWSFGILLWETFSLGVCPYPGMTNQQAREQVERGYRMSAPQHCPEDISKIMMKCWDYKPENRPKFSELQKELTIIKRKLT
# Chain of Epidermal growth factor receptor (Homo sapiens), P00533 [L858R,T790M] (P00533 whole entry T790M/L858R, looked up): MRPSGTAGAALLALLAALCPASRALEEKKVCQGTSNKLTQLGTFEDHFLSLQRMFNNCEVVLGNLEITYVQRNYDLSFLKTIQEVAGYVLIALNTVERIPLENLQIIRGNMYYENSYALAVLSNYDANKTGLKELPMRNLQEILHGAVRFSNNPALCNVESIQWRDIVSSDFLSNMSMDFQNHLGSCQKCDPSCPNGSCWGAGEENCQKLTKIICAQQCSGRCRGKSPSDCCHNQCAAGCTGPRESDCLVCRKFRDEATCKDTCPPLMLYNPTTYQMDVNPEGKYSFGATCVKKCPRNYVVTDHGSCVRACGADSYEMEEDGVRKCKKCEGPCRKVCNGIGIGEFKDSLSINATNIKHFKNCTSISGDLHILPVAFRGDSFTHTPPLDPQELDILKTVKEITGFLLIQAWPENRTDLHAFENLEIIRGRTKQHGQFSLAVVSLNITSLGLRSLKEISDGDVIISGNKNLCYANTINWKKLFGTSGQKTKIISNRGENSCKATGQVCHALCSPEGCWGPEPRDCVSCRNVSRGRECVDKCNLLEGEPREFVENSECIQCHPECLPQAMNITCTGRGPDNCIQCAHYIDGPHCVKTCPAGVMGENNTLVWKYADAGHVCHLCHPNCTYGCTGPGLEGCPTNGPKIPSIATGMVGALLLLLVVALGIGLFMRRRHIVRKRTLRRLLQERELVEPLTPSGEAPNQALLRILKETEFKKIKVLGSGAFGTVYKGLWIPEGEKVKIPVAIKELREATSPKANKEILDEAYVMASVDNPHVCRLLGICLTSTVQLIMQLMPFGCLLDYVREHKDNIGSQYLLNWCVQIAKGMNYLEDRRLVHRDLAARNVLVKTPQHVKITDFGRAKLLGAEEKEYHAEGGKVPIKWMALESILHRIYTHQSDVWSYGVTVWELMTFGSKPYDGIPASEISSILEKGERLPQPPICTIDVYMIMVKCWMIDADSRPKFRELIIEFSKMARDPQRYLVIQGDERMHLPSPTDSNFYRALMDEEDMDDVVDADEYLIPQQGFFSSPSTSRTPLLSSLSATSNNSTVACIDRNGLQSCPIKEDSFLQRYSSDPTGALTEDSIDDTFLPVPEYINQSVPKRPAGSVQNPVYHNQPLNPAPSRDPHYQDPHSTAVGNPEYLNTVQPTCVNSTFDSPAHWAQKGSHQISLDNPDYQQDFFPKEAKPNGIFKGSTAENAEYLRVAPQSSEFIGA
# Chain of Epidermal growth factor receptor (Homo sapiens), P00533 [T790M] (P00533 whole entry T790M): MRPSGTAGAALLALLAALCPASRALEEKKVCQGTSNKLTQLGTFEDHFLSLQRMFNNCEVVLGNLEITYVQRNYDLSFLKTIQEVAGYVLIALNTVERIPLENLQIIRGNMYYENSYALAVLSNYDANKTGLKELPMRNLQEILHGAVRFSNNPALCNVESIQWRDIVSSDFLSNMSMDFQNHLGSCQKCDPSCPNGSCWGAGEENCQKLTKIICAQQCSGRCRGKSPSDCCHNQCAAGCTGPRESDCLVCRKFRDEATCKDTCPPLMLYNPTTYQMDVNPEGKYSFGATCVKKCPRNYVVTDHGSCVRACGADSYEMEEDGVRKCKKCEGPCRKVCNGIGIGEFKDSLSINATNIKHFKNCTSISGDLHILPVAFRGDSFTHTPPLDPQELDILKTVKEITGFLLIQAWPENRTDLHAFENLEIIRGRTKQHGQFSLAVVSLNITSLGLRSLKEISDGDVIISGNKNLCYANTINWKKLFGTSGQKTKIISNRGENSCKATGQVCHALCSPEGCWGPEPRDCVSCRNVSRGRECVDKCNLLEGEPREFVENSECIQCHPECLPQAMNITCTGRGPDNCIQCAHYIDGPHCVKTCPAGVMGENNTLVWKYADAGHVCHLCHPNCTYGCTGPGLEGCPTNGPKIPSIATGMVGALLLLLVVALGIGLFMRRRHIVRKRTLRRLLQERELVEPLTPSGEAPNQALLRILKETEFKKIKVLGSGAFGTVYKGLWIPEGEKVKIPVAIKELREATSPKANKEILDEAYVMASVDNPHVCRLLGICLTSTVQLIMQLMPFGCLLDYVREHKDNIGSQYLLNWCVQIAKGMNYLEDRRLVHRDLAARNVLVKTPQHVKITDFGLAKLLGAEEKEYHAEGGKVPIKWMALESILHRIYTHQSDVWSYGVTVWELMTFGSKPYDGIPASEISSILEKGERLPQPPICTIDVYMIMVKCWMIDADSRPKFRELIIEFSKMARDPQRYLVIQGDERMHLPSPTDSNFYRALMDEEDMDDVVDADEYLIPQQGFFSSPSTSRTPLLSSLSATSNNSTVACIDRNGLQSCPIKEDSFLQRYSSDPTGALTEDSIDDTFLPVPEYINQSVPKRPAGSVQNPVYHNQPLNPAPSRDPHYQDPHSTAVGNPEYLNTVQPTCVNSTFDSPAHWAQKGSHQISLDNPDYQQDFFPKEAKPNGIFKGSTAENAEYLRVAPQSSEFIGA
# Chain of Ephrin type-A receptor 2 (Homo sapiens) (P29317 whole entry): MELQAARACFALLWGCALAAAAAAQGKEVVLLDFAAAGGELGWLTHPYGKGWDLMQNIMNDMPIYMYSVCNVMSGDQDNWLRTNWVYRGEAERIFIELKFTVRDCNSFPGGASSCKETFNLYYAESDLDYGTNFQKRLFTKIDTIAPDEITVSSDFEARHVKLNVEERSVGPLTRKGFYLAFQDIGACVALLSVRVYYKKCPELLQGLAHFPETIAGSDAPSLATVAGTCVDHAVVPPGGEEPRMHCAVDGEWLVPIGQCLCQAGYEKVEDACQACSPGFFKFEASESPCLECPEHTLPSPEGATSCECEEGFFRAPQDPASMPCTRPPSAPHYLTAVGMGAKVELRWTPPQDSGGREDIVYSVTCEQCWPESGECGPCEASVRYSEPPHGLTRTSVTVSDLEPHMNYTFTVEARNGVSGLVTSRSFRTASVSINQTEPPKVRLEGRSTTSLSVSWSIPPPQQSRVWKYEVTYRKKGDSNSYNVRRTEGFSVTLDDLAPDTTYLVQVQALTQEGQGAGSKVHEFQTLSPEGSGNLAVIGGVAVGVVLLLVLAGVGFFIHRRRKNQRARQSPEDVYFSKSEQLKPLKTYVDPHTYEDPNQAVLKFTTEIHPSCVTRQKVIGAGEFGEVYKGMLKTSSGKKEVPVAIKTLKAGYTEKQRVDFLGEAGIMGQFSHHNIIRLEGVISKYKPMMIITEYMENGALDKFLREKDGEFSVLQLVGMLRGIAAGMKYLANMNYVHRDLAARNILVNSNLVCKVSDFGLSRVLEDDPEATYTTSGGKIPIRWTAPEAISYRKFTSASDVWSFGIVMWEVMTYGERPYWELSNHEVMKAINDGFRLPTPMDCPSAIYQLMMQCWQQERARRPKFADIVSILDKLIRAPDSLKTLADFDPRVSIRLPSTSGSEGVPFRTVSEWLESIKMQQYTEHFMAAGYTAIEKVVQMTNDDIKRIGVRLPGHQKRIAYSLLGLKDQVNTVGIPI
Compound,inhibition [1],inhibition [2],inhibition [3],inhibition [4],inhibition [5],inhibition [6],inhibition [7],inhibition [8],inhibition [9],inhibition [10],inhibition [11],inhibition [12],inhibition [13],inhibition [14],inhibition [15],inhibition [16],inhibition [17],inhibition [18],inhibition [19],inhibition [20]
CCN(CC)Cc1ccc(Nc2nccc(-c3cnn4ncccc34)n2)cc1,1.33%,0.05%,4.64%,-3.31%,-5.2%,-1.76%,0.69%,6.79%,15.2%,8.25%,27.2%,-0.97%,0.55%,1.62%,8.4%,3.58%,3.96%,1.52%,5.17%,3.88%
CCc1nccc2c1nc(-c1nonc1N)n2CC,-1.27%,-0.81%,1.48%,0.61%,0.69%,-0.26%,1.46%,0.87%,-5.92%,-5.8%,-7.41%,2.73%,-3.8%,1.19%,1.5%,-0.18%,-3.91%,8.55%,9.58%,5.29%
CCS(=O)(=O)c1ccc(OC)c(Nc2ncc(-c3ccccc3Cl)o2)c1,3.29%,-1.69%,-0.03%,1.32%,1.73%,5.46%,4.36%,5.58%,9.33%,4.99%,8.86%,4.07%,3.23%,1.77%,1.22%,-1.67%,1.42%,4.14%,4.95%,-0.76%
NC(=O)c1cc(-c2ccncc2)cc(-c2ccccc2)c1N,2.91%,3.41%,9.94%,15.2%,56.3%,5.37%,8.77%,19.8%,62.8%,16.5%,57.7%,7.22%,21.1%,7.68%,36%,4.68%,8.53%,21.7%,33.8%,6.01%
CS(=O)(=O)CCNCc1ccc(-c2ccc3ncnc(Nc4ccc(OCc5ccccc5)c(Br)c4)c3c2)o1,15.8%,1.22%,-0.73%,-1.09%,-2.25%,1.29%,1.45%,7%,10.9%,7.88%,6.61%,-1.4%,-0.23%,-1.9%,-0.22%,10.8%,73.5%,42.6%,79.8%,2.74%
NC(=O)Cc1ccccc1Oc1nccc(-c2c(-c3ccc(F)cc3)ncn2C2CCNCC2)n1,0.65%,0.76%,4.08%,-0.02%,-0.27%,2.08%,3.17%,5.89%,-0.14%,6.12%,6.53%,3.13%,4.05%,0.65%,2.09%,2.21%,-1.85%,12.1%,17.1%,6.39%
Fc1ccc(-c2ncn(CCCN3CCOCC3)c2-c2ccncc2)cc1,-1.55%,-3.9%,1.72%,0.95%,1.3%,1.04%,0.84%,1.1%,-5.4%,-4.85%,-5.28%,2.51%,-2.79%,0.93%,-0.14%,-0.2%,-6.58%,4.44%,4.14%,0.26%
